Source: PubChem BioAssay (Tox21)
Results filed as inconclusive are left out. The source made the active and inactive calls. Unless noted, the call rests on the fitted dose curve; in most records, active means well fitted curve in the direction sought with a large enough effect in the repeat runs; inconclusive means weak or mixed curves; inactive means no such curve, though single readings can be large; an effect the other way counts as inactive or inconclusive.

Experiments:
[1] = qHTS assay to identify small molecule antagonists of the vitamin D receptor (VDR) signaling pathway - cell viability counter screen (AID 743225); further: on the % scale 0 is the no-effect control and ±100 the full control effect; nearly all actives have a fitted effect of over 50% in size
How it was run: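 Compounds were pinned onto VDR-bla HEK 293T cells together with 1-alpha,25-dihydroxyvitamin D3 at 3 nM final. After 16 h at 37C and 5% CO2 plus the reporter readout, cell viability was measured by CellTiter-Glo luminescence (30 min, room temperature).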

[2] = qHTS assay to identify small molecule agonists of the NFkB signaling pathway (AID 1159509; active means well fitted curve in the direction sought with a large enough effect in the signal ratio in the repeat runs, not every such curve was filed as active; the % refers to the signal ratio; further: series mostly up to about 61 µM; on the % scale 0 is the no-effect control and ±100 the full control effect)
How it was run: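 NFkB-bla ME-180 cells with a beta-lactamase reporter under an NF-kB response element were plated overnight, treated with compounds in DMSO for 5 hr at 37 C, then loaded with FRET substrate for 1.5 hr at room temperature.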

[3] = qHTS assay to identify small molecule agonists of the NFkB signaling pathway - cell viability counter screen (AID 1159515; calls by dose curve; further: series mostly up to about 61 µM; on the % scale 0 is the no-effect control and ±100 the full control effect; nearly all actives have a fitted effect of over 55% in size)
How it was run: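 5 hr compound treatment of NFkB-bla ME-180 cells (2,000/well, seeded overnight beforehand), followed by reporter substrate for 1.5 hr. CellTiter-Glo added afterward; luminescence after 30 min RT.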

[4] = qHTS assay to identify small molecule agonists of the endoplasmic reticulum stress response signaling pathway (AID 1159516; active means well fitted activation curve with a large enough effect in the signal ratio in the repeat runs, not every such curve was filed as active; the % refers to the signal ratio; further: on the % scale 0 is the no-effect control and ±100 the full control effect)
How it was run: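 Reporter HeLa cells (ESRE-beta-lactamase) underwent 5 hr compound incubation at 37 C and 5% CO2 in quantitative HTS format. Detection followed 2 hr of FRET substrate loading at room temperature.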

[5] = qHTS assay to identify small molecule agonists of the endoplasmic reticulum stress response signaling pathway - cell viability counter screen (AID 1159517; calls by dose curve;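 further: HeLa cells carrying an ER stress response element beta-lactamase reporter; series mostly up to about 61 µM; on the % scale 0 is the no-effect control and ±100 the full control effect; nearly all actives have a fitted effect of over 50% in size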)
How it was run: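 Luminescence readout: CellTiter-Glo, 30 min RT, same wells as the ESRE-bla reporter read. HeLa ESRE-bla, 1,500 cells/well, o/n 37 C; cpd 5 hr 37 C/5% CO2.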

[6] = qHTS assay to identify small molecule antagonists of the retinoid-related orphan receptor gamma (ROR-gamma) signaling pathway - cell viability counter screen (AID 1159520); further: on the % scale 0 is the no-effect control and ±100 the full control effect; nearly all actives have a fitted effect of over 50% in size
How it was run: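 Tet-on ROR gamma CHO cells (1,000/well) were plated 4 hr, given compounds in DMSO for 2 hr at 37 C, then induced with 1 uM final doxycycline for 16 hr. Viability was read as ATP by CellTiter-Glo luminescence after 30 min.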

[7] = target: Nuclear receptor ROR-gamma (Homo sapiens) (UniProt P51449); experiment: qHTS assay to identify small molecule antagonists of the retinoid-related orphan receptor gamma (ROR-gamma) signaling pathway (AID 1159521;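 further: CHO cells with doxycycline inducible ROR-gamma driving an RORE luciferase reporter; top concentration of the series differs between compounds; on the % scale 0 is the no-effect control and ±100 the full control effect; nearly all actives have a fitted effect of over 50% in size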)
How it was run: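 Test compounds were applied to Tet-on RORγ CHO cells 2 h ahead of doxycycline hyclate (1 uM final). Luciferase reporter activity was quantified by luminescence after 16 h at 37 C and 5% CO2.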

[8] = qHTS assay to identify small molecule agonists of the AP-1 signaling pathway (AID 1159526; calls by dose curve; further: on the % scale 0 is the no-effect control and ±100 the full control effect)
[9] = target: Retinoic acid receptor RXR-alpha (Homo sapiens) (UniProt P19793); experiment: qHTS assay to identify small molecule agonists of the RXR signaling pathway (AID 1159527; calls by dose curve; further: on the % scale 0 is the no-effect control and ±100 the full control effect; nearly all actives have a fitted effect of over 35% in size)
How it was run: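 Using 9-cis retinoic acid as the reference agonist, chemicals were tested in HEK 293T cells […] for 16 hr; substrate loading lasted 2 hr at room temperature.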

[10] = qHTS assay to identify small molecule agonists of the RXR signaling pathway - cell viability counter screen (AID 1159529)
How it was run: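 Compounds dissolved in DMSO were pinned onto HEK 293T cells carrying a beta-lactamase reporter under RXR-alpha control and incubated 16 hr. Cytotoxicity was then quantified by CellTiter-Glo luminescence.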

[11] = qHTS assay to identify small molecule antagonists of the retinoid acid receptor (RAR) signaling pathway - cell viability counter screen (AID 1159551); further: on the % scale 0 is the no-effect control and ±100 the full control effect; nearly all actives have a fitted effect of over 35% in size
How it was run: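 Seed C3RL4 cells; next day add compound, then retinol to 1 uM final; incubate 6 h at 37 C; add CellTiter-Glo; read luminescence after 30 min at RT.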

[12] = qHTS assay to identify small molecule antagonists of the retinoic acid receptor (RAR) signaling pathway (AID 1159552)
How it was run: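 Test chemicals and DMSO controls were pin-transferred onto C3RL4 cells a day after seeding; retinol (1 uM final) followed at once. Luminescent reporter output was quantified after 6 hr of co-incubation and 30 min with detection reagent.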

[13] = qHTS assay to identify small molecule agonists of the retinoic acid receptor (RAR) signaling pathway (AID 1159553); further: on the % scale 0 is the no-effect control and ±100 the full control effect
How it was run: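 Activation of retinol signaling was monitored via a RARE luciferase reporter in C3RL4 cells. After 6 hr compound treatment at 37 C, detection reagent was added for 30 min at room temperature before luminescence reading.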

[14] = qHTS assay to identify small molecule antagonists of the estrogen related receptor (ERR) signaling pathway from Tox21 library - cell viability counter screen (AID 1224834); further: on the % scale 0 is the no-effect control and ±100 the full control effect; nearly all actives have a fitted effect of over 30% in size
How it was run: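 CellTiter-Fluor fluorescence measured; ERR cells; 17.5 h compound incubation at 37 C; 30 min reagent step.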

[15] = target: Luciferin 4-monooxygenase (Photinus pyralis) (UniProt P08659); experiment: qHTS assay to identify small molecule inhibitors of firefly luciferase (AID 1224835); further: series mostly up to about 120 µM; on the % scale 0 is the no-effect control and ±100 the full control effect; nearly all actives have a fitted effect of over 25% in size
How it was run: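 Quantitative HTS format; KM concentrations of both substrates. Purified P. pyralis FLuc activity quantified from luminescence images.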

[16] = qHTS assay to identify small molecule agonists of the constitutive androstane receptor (CAR) signaling pathway - cell viability counter screen (AID 1224836); further: series mostly up to about 92 µM; on the % scale 0 is the no-effect control and ±100 the full control effect; nearly all actives have a fitted effect of over 45% in size
How it was run: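 23 h treatment, 37 C, 5% CO2. Cell line: HepG2 stably expressing hCAR with a CYP2B6-2.2kb construct. Co-treatment: PK11195, 0.75 uM final. Read-out: CellTiter-Fluor fluorescence intensity.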

[17] = qHTS assay to identify small molecule antagonists of the constitutive androstane receptor (CAR) signaling pathway - cell viability counter screen (AID 1224837); further: series mostly up to about 92 µM; on the % scale 0 is the no-effect control and ±100 the full control effect; nearly all actives have a fitted effect of over 45% in size
How it was run: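 Using CellTiter-Fluor, viability is scored in HepG2 cells stably carrying hCAR and a 2.2kb CYP2B6 reporter after 23 hr compound exposure across 15 concentrations, with CITCO present at 50 nM.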

[18] = target: Nuclear receptor subfamily 1 group I member 3 (Homo sapiens) (UniProt Q14994); experiment: qHTS assay to identify small molecule antagonists of the constitutive androstane receptor (CAR) signaling pathway (AID 1224838);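 further: HepG2 cells stably expressing hCAR with CYP2B6 luciferase reporter stimulated by CITCO; on the % scale 0 is the no-effect control and ±100 the full control effect; nearly all actives have a fitted effect of over 40% in size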
How it was run: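 Reporter luminescence was quantified after 24 h exposure of hCAR/CYP2B6-2.2kb double-stable HepG2 cells to compounds at 15 concentrations in the presence of 50 nM CITCO final.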

[19] = target: Nuclear receptor subfamily 1 group I member 3 (Homo sapiens) (UniProt Q14994); experiment: qHTS assay to identify small molecule agonists of the constitutive androstane receptor (CAR) signaling pathway (AID 1224839);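 further: HepG2 cells stably carrying human CAR and a CYP2B6 luciferase reporter; series mostly up to about 92 µM; on the % scale 0 is the no-effect control and ±100 the full control effect; nearly all actives have a fitted effect of over 15% in size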
How it was run: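 Compounds tested at 15 concentrations on HepG2 cells stably harbouring hCAR and CYP2B6-2.2kb reporter constructs, co-treated with PK11195 (0.75 uM final), 24 h at 37 C; luminescent reporter signal quantified.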

[20] = qHTS assay to identify small molecule agonists of the AP-1 signaling pathway - cell viability counter screen (AID 1159525; calls by dose curve; further: nearly all actives have a fitted effect of over 55% in size)
How it was run: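 ME-180 AP-1-bla, 2500 cells/well, Opti-MEM + 0.5% dialyzed FBS; overnight 37 °C; cpd 15-pt titration, 5 h 37 °C; CellTiter-Glo 30 min RT; luminescence read; normalised to TOAB and DMSO controls.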

Sequence of Luciferin 4-monooxygenase (Photinus pyralis) (P08659 whole entry, looked up): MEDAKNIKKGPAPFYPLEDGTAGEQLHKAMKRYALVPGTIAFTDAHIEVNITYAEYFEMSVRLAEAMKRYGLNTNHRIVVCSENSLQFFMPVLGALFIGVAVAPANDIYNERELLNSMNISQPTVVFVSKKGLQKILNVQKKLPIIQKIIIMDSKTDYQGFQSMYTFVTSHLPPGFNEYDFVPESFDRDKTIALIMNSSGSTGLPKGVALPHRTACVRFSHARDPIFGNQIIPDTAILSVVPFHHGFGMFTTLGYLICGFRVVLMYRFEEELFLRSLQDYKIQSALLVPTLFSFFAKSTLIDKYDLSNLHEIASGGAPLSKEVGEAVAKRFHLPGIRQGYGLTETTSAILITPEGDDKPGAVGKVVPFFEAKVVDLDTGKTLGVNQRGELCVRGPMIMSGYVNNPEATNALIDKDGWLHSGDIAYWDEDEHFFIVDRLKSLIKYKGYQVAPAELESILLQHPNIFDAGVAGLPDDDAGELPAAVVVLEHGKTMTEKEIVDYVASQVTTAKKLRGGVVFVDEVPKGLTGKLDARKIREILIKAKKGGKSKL
Sequence of Retinoic acid receptor RXR-alpha (Homo sapiens) (P19793 whole entry, looked up): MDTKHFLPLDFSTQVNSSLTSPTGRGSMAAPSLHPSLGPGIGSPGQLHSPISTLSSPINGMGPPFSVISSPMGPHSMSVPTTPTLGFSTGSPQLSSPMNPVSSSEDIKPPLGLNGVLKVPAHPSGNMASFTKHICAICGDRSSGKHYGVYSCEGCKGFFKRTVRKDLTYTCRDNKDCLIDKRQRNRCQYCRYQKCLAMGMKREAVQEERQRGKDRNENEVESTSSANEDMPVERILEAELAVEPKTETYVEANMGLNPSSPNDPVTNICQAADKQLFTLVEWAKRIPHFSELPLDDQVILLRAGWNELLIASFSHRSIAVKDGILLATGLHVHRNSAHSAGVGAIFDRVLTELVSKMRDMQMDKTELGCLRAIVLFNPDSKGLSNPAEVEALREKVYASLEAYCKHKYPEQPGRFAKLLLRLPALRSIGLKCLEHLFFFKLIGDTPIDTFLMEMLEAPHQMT
Sequence of Nuclear receptor subfamily 1 group I member 3 (Homo sapiens) (Q14994 whole entry, looked up): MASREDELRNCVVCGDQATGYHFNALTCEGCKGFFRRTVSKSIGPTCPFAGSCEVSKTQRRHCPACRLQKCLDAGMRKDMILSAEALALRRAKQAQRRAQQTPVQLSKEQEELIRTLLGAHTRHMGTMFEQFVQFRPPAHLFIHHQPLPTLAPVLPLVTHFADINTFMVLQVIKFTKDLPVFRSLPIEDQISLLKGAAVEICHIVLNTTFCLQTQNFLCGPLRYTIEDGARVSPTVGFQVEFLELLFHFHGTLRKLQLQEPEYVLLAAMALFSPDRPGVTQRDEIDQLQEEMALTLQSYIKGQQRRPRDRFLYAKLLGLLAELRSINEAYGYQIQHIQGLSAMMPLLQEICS

O=C1c2ccccc2C(=O)c2cc(Cl)ccc21
inactive: viability change, negative = cytotoxic [1] -4.02% [at 6.95 µM] | activation [2] -0.467% [at 6.95 µM] | activity, negative = cytotoxic [3] 13.9% [at 6.95 µM] | activation [4] 0.175% [at 6.95 µM] | activity change, negative = cytotoxicity [5] 0.196% [at 6.95 µM] | activity, negative = cytotoxicity [6] 5.88% [at 8.39 µM] | activity change, negative = inhibition [7] 38.6% [at 8.39 µM] | activation [8] -9.9% [at 6.97 µM] | activation [9] 2.02% [at 6.98 µM] | activity change, negative = cytotoxicity [10] 5.38% [at 6.97 µM] | activity change, negative = cytotoxicity [11] 3.77% [at 8.39 µM] | activity, negative = inhibition [12] 30% [at 8.39 µM] | activation [13] 2.57% [at 8.36 µM] | viability change, negative = cytotoxic [14] 1.32% [at 8.39 µM] | activity change, negative = inhibition [15] 0.579% [at 10.5 µM] | viability change, negative = cytotoxic [16] -1.2% [at 8.39 µM] | activity change, negative = cytotoxicity [17] 2.26% [at 8.39 µM] | activity, negative = inhibition [18] 54.9% [at 8.39 µM] | activation [19] 8.38% [at 8.39 µM]

OC[C@H]1O[C@@H](O[C@@H]2[C@@H](CO)O[C@](O)(CO)[C@H]2O)[C@H](O)[C@@H](O)[C@H]1O
inactive: outcome [1] | outcome [2] | outcome [3] | outcome [4] | outcome [5] | outcome [6] | outcome [7] | outcome [8] | Potency [9] | outcome [10] | outcome [11] | outcome [12] | Potency [13] | outcome [14] | Potency [15] | outcome [16] | outcome [17] | Potency [18] | Potency [19]

CN(C)C(C)(C)CO
inactive: outcome [1] | outcome [2] | outcome [3] | outcome [4] | outcome [5] | outcome [6] | outcome [7] | outcome [8] | Potency [9] | outcome [10] | outcome [11] | outcome [12] | Potency [13] | outcome [14] | Potency [15] | outcome [16] | outcome [17] | Potency [18] | Potency [19]

CCCSSCCC
inactive: outcome [1] | outcome [2] | outcome [3] | outcome [4] | outcome [5] | outcome [6] | outcome [7] | outcome [8] | Potency [9] | outcome [10] | outcome [11] | outcome [12] | Potency [13] | outcome [14] | Potency [15] | outcome [16] | outcome [17] | Potency [18] | Potency [19]

O=C(Cn1ccnc1[N+](=O)[O-])NCc1ccccc1
inactive: outcome [2] | outcome [3] | outcome [4] | outcome [5] | outcome [6] | outcome [7] | outcome [8] | Potency [9] | outcome [10] | outcome [11] | outcome [12] | Potency [13] | outcome [14] | Potency [15] | outcome [16] | outcome [17] | Potency [18] | Potency [19]

CCCC(=O)Nc1ccc(OCC(O)CNC(C)C)c(C(C)=O)c1 (stereo not drawn)
inactive: outcome [2] | outcome [3] | outcome [4] | outcome [6] | outcome [7] | outcome [20] | outcome [8] | Potency [9] | outcome [10] | outcome [11] | outcome [12] | Potency [13] | outcome [14] | Potency [15] | outcome [16] | outcome [17] | Potency [18] | Potency [19]

O=Cc1cc2ccccc2o1
inactive: outcome [1] | outcome [2] | outcome [3] | outcome [4] | outcome [5] | outcome [6] | outcome [7] | outcome [8] | Potency [9] | outcome [10] | outcome [11] | outcome [12] | Potency [13] | outcome [14] | Potency [15] | outcome [16] | outcome [17] | Potency [18] | Potency [19]

CN(C)CCN(C)CCO
inactive: outcome [1] | outcome [2] | outcome [3] | outcome [4] | outcome [5] | outcome [6] | outcome [7] | outcome [8] | Potency [9] | outcome [10] | outcome [11] | outcome [12] | Potency [13] | outcome [14] | Potency [15] | outcome [16] | outcome [17] | Potency [18] | Potency [19]

CC(=O)O[C@@H]1CC2CCC1(C)C2(C)C (stereo partly drawn)
inactive: outcome [1] | outcome [2] | outcome [3] | outcome [4] | outcome [5] | outcome [6] | outcome [7] | outcome [8] | Potency [9] | outcome [10] | outcome [11] | outcome [12] | Potency [13] | outcome [14] | Potency [15] | outcome [16] | outcome [17] | Potency [18] | Potency [19]

CC1CC(=O)CC(C)(C)C1 (stereo not drawn)
inactive: outcome [1] | outcome [2] | outcome [3] | outcome [4] | outcome [5] | outcome [6] | outcome [20] | outcome [8] | Potency [9] | outcome [10] | outcome [11] | outcome [12] | Potency [13] | outcome [14] | Potency [15] | outcome [17]

CCCCCCC1(C)CCC(=O)O1 (stereo not drawn)
inactive: outcome [1] | outcome [2] | outcome [3] | outcome [4] | outcome [5] | outcome [6] | outcome [7] | outcome [8] | Potency [9] | outcome [10] | outcome [11] | outcome [12] | Potency [13] | outcome [14] | Potency [15] | outcome [16] | outcome [17] | Potency [18] | Potency [19]

CNCCS(=O)(=O)O
inactive: outcome [1] | outcome [2] | outcome [3] | outcome [4] | outcome [5] | outcome [6] | outcome [7] | outcome [8] | Potency [9] | outcome [10] | outcome [11] | outcome [12] | Potency [13] | outcome [14] | Potency [15] | outcome [16] | outcome [17] | Potency [18]

CC/C(C)=N\O[Si](C)(O/N=C(\C)CC)O/N=C(\C)CC
inactive: outcome [1] | outcome [2] | outcome [3] | outcome [4] | outcome [5] | outcome [6] | outcome [7] | outcome [8] | Potency [9] | outcome [10] | outcome [11] | outcome [12] | Potency [13] | outcome [14] | Potency [15] | outcome [16] | outcome [17] | Potency [18]

CN(C)CCCCl
inactive: outcome [1] | outcome [2] | outcome [3] | outcome [4] | outcome [5] | outcome [6] | outcome [7] | outcome [8] | Potency [9] | outcome [10] | outcome [11] | outcome [12] | Potency [13] | outcome [14] | Potency [15] | outcome [16] | outcome [17] | Potency [18] | Potency [19]

OC1OCCOC1O (stereo not drawn)
inactive: outcome [1] | outcome [2] | outcome [3] | outcome [4] | outcome [5] | outcome [6] | outcome [7] | outcome [8] | Potency [9] | outcome [10] | outcome [11] | outcome [12] | Potency [13] | outcome [14] | Potency [15] | outcome [16] | outcome [17] | Potency [18] | Potency [19]
